# Assay results as given in the supplement of paper PMC7858590.
# “And” between values parts separate entries of the source, which are not always exact repeats. Equal values may be shown once.
# Test system: human monocyte-derived macrophages (polarized)
# Test: cell shape (eccentricity) Z-score vs DMSO control; higher = more elongated, M2-like morphology
# Conditions: 5 µM; 24 h; macrophage state: M1-polarized (IFNg + TNFa), cytokines present during treatment
# Description: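 Primary-screen hits were rescreened on polarized hMDMs with the differentiating cytokines (IL-4 + IL-13 or IFNg + TNFa) kept in the medium during treatment with compound at 5 uM for 24 h. The eccentricity Z-score vs DMSO wells is averaged over experiments.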
row,SMILES,cell shape (Z-score)
1,Cn1cc(C2=C(c3cn(CCCSC(=N)N)c4ccccc34)C(=O)NC2=O)c2ccccc21,17.6
2,C[C@H](CO)N1C[C@H](C)[C@H](CN(C)C(=O)Nc2cc(F)ccc2F)Oc2cc(C#CC3CCCC3)ccc2S1(=O)=O,-2.86
3,NC(N)=NCCNS(=O)(=O)c1cccc2cnccc12,-4.47
4,CC1=C(/C=C/C(C)=C/C=C/C(C)=C/C(=O)O)C(C)(C)CCC1,7.03
5,CCCC(=O)Nc1ncnc2c1ncn2[C@@H]1O[C@@H]2COP(=O)(O)O[C@H]2[C@H]1OC(=O)CCC,0.117
6,N#CC[C@H](C1CCCC1)n1cc(-c2ncnc3[nH]ccc23)cn1,1.19
7,CC1(C)CC[C@]2(C(=O)O)CC[C@]3(C)C(=CCC4[C@@]5(C)CC[C@@H](O)C(C)(C)C5CC[C@]43C)C2C1 (stereo not given in full),-1.9
8,CC(=Cc1ccc(C(=O)O)cc1)c1ccc2c(c1)C(C)(C)CCC2(C)C,-2.82
9,COc1ccc(-c2oc3ccccc3c(=O)c2O)cc1OC,-0.838
10,COc1ccc2oc(-c3ccccc3OC)cc(=O)c2c1,0.285
11,COc1ccc([C@H]2CNC(=O)C2)cc1OC1CCCC1,-2.33
12,COc1ccc2c(c1OC)CN(C)CCc1cc3c(cc1C(=O)C2)OCO3,-5.59
13,CN(C)C(=O)n1nnnc1Cc1ccc(-c2ccccc2)cc1,10.3
14,C[C@]1(CO)CN(c2cc(C(=O)Nc3ccc4c(c3)-c3c(c(C(N)=O)nn3-c3ccc(F)cc3)CC4)c(Cl)cn2)C[C@@]1(C)CO,-7.03
15,CCN(CC)CCNC(=O)c1c(C)[nH]c(/C=C2\C(=O)Nc3ccc(F)cc32)c1C,8.79 and 5.25
16,Cc1c(-c2ccnc(Nc3ccc(N4CCNCC4)cc3)n2)sc(=O)n1C,7.79
17,CC(C)C[C@@H](C=O)NC(=O)[C@H](CC(C)C)NC(=O)[C@H](CC(C)C)NC(=O)OCc1ccccc1,4.21
18,c1cc(-c2cnn3cc(-c4ccc(OCCN5CCCCC5)cc4)cnc23)ccn1,1.96
19,O=C(O[C@@H]1Cc2c(O)cc(O)cc2O[C@@H]1c1cc(O)c(O)c(O)c1)c1cc(O)c(O)c(O)c1,-2.7
20,COC(=O)C(CCCN=C(N)N)NC(=O)CCCc1c(-c2ccccc2)[nH]c2c(F)cc(F)cc12 (stereo not given),0.683
21,CC1(C)C(=O)C=CC2(C)C1C=CC1(C)C2CCC2(C)C(c3ccoc3)OC(=O)C3OC312 (stereo not given),-1.04
22,CC(C)CNc1ccnc(NCc2csc(-c3ccccc3)n2)n1,-11.9
23,COCc1c(C(C)C)nc(C(C)C)c(/C=C/[C@@H](O)C[C@@H](O)CC(=O)O)c1-c1ccc(F)cc1,9.45
24,O=c1cc(-c2cccc3c2Sc2ccccc2S3)oc(N2CCOCC2)c1,-7.49
25,C[C@@H]1O[C@@H](Oc2cc(O)c3c(=O)c(O[C@@H]4O[C@@H](C)[C@H](O[C@@H]5O[C@@H](C)[C@H](O)[C@@H](O)[C@H]5O)[C@@H](O)[C@H]4O)c(-c4ccc(O)cc4)oc3c2)[C@H](O)[C@H](O)[C@H]1O,5.9

# Same assay, conditions: 5 µM; 24 h; macrophage state: M2-polarized (IL-4 + IL-13), cytokines present during treatment
row,SMILES,cell shape (Z-score)
1,Cc1oc(=O)oc1CN1CCN(c2cc3c(cc2F)c(=O)c(C(=O)O)c2n3C(C)S2)CC1 (stereo not given),-6.14
2,N#CN=C(NCCCCCCOc1ccc(Cl)cc1)Nc1ccncc1,-5.22
3,CCC[C@H](NC(=O)/C(C#N)=C/c1cccc(Br)n1)c1ccccc1,-2.53
4,CN1[C@@H](CC(=O)c2ccccc2)CCC[C@H]1C[C@H](O)c1ccccc1,4.11
5,COc1ccc(/C=C/C(=O)c2ccc(O)cc2O)cc1,-3.18
6,Nc1ccccc1NC(=O)c1ccc(CNC(=O)OCc2cccnc2)cc1,-0.828
7,O=C(O)CC[C@H]1CC[C@@](c2cc(F)ccc2F)(S(=O)(=O)c2ccc(Cl)cc2)CC1,4.15
8,CCCCc1ccc2[nH]c(NC(=O)OC)nc2c1,0.889
9,c1ccc2cc(C3=NCCN3)ncc2c1,0.271
10,O=C1NC(=O)/C(=C/c2ccc3nccc(-c4ccncc4)c3c2)S1,-2.56
